Calls of active or inactive are those of the source. The calls were made as follows: active = hit-call score of the fitted dose curve at least 0.9, where 1 is the maximum; inactive = score below 0.9.

Broadly, the AC50 is the concentration giving half of the maximal activity seen.

Read-out in the assay: Insulin-like growth factor-binding protein 1 (IGFBP1), IGFBP1 (gene 3484)
The assay is described as follows: LTEA_HepaRG_IGFBP1: Life Technologies and Expression Analysis (LTEA) Assay for Insulin-like growth factor-binding protein 1 (IGFBP1) using HepaRG (AID 2283508). The conditions noted are these: mRNA level, 48 h; actives raise or lower the signal. The protocol: LTEA_HepaRG is a cell based, multiplexed-readout assay that uses HepaRG, a human liver cell line, with measurements taken at 48 hours after chemical dosing on a 96-well plate.LTEA_HepaRG_IGFBP1 is one of 102 assay component(s) measured in the LTEA HepaRG cell culture assay. It is a marker of Cell proliferation, survival, death.Data from the assay component LTEA_HepaRG_IGFBP1 was analyzed into 1 endpoint. This assay endpoint, LTEA_HepaRG_IGFBP1, was analyzed with bidirectional fitting relative to DMSO as the negative control and baseline of activity. Using a type of inducible reporter, measures of mRNA induction for gain or loss-of-signal activity can be used to understand regulation of transcription factor activity. To generalize the intended target to other relatable targets, this assay endpoint is annotated to the transporter intended target family, where the subfamily is hormone carrier protein.
A total of 1060 chemcials from the ToxCast library were tested in eight-point concentration-response experiments. Cell culture and cytotoxicity assays were conducted at Thermo Fisher Scientific's Custom Services facility (Madison, WI). A single lot of human HepaRG cells (Thermo Fisher Scientific, Frederick, MD) was used for the cell culture experiments. 96-well format collagen type I coated plates of human HepaRG cells were prepared using established methods. Briefly, cryopreserved HepaRG cells were thawed, plated at a density of approximately 100,000 cells/well in HepaRG Thaw, Plate, and General Purpose media (HPRG770, Thermo Fisher Scientific), and incubated for 48 hours. 0.5% DMSO was selected as vehicle control to balance the requisite need of DMSO in HepaRG cultures to maintain differentiation (for example, baseline metabolism, proportions of hepatocytes vs. cholangiocytes), while enabling further hepatic receptor pathway activation (for example, PXR and CAR) in response to chemical exposure. 48 hours after plating, the culture medium was replaced with HepaRG Serum-Free Incudtion Media. Cells were exposed to each test chemical in duplicate and maintained in CO2 incubators for another 48 hours. Chemical plates were thawed to room temperature and 200x concentrations of treatment groups were prepared. 8-point conentration-reponse curves were made with the highest exposure at 100 uM, followed by half-log dilutions, all in 0.5% DMSO. Each test plate contained variouse controls, induction positive controls (1mM phenobarbital), cytotoxicity positive controls ([…] aflatoxin B1), vehicle controls (0.5% DMSO), and total lysis controls (0.5% DMSO). Cell morphology images were taken using an Essen IncuCyte FLR automated microscope, with six 96-well plates imaged in about 24 minutes. Images were captured and exported and JPEG files. Spent culture media was transfered to black-well plates for the LDH assay, and remaining media was sorted at -80 C for later use. Cells were treated with RLT buffer and frozen until shipped for gene expression analysis. Total RNA was isolated from the cell suspension in 75 uL of Buffer RLT (Qiagen, Germantown, MD 20874) by Quintiles/Expression Analysis (Durham, NC) using a custom isolation procedure. Total RNA from each plate well was transferred to a preamplification plate. Fluidigm's 96.96 Dynamic ArrayTM (Fluidigm, Amsterdam, the Netherlands) technology was used for gene expression analyses by quantitative reverse transcription polymerase chain reaction (qRT-PCR, performed by Quintiles/Expression Analysis, Durham, NC)89. Standard TaqManTM Assays (Applied Biosystems/ThermoFisher Scientific, Foster City, CA) were used to assess the expression of 93 genes selected based on their selectivity and sensitivity to important hepatic receptors known to be modulated by environmental chemicals; importance in human hepatocyte functionality; and hepatotoxicity. […]
For `CCCCC(CC)C(=O)O` (stereo unspecified), the outcome was inactive. Turning to `CCCCC=O`, the outcome was inactive. Still for that read-out and setting: under `CCCCCCCCCCCCCCC` stands “inactive”. In the case of `O=C1NS(=O)(=O)c2ccccc21`, the compound was called inactive. Consider `CN(C)CCOC(c1ccccc1)c1ccccc1`, for which the result was inactive.

`CCCCc1oc2ccccc2c1C(=O)c1cc(I)c(OCCN(CC)CC)c(I)c1`: the AC50 was 54 µM (active). Consider `OCC(CO)(CBr)CBr`, for which the compound was called inactive.

For the compound `N=C(N)c1ccc(OCCCCCOc2ccc(C(=N)N)cc2)cc1`, the AC50 was 3.52 µM (active). On to `O=C(c1ccccc1)c1ccccc1`, for which the compound was called inactive. For `CN(Cc1cnc2nc(N)nc(N)c2n1)c1ccc(C(=O)N[C@@H](CCC(=O)O)C(=O)O)cc1`, the compound was called inactive.

On to `O=C(CCCN1CCC(O)(c2ccc(Cl)cc2)CC1)c1ccc(F)cc1`, for which the AC50 was 71.1 µM (active). As to `CS(=O)(=O)c1ccc([C@@H](CC2CCCC2)C(=O)Nc2cnccn2)cc1Cl`, the AC50 was 75.2 µM (active). Consider `Cc1[nH]nc2c1N=C(c1ccccc1Cl)c1cc([N+](=O)[O-])ccc1N2`, for which the AC50 was 79.6 µM (active). For `CCC(C)c1ccccc1O` (stereo unspecified), the outcome was inactive. For `CC(=O)Nc1ccc(O)cc1`, the outcome was inactive. Turning to `CCCCCCCCCCCCOS(=O)(=O)O`, the concentration at half-maximal activity (AC50) was 79.1 µM (active).

Source of the values: PubChem BioAssay (EPA / NIEHS).
